Assay results as given in PubChem BioAssay.
Entries with a potency or affinity are not part of this list. Records with an inconclusive call do not appear. Activity calls are given as the source filed them.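 How the source made its calls: active means falling signal with fitted half-maximal potency no higher than twice the top valid tested dose; inconclusive means poor fit quality, or flat fit spanning -70% to -30%; inactive means potency over limit, rising signal, or flat fit inside 30%.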

Assay: Cryptococcus neoformans growth inhibition, dose response, Alamar Blue, cherry-picks (AID 686998)
Settings: 24 h; series mostly up to 35 µM; activity change, negative = inhibition: at the top concentration

Activity change, negative = inhibition, inactive:
C[C@H]1CCCCO[C@H](CN(C)S(=O)(=O)c2ccc(Cl)cc2)[C@@H](C)CN([C@@H](C)CO)C(=O)c2cc(NS(=O)(=O)c3cccs3)ccc2O1 2.7%
CNC[C@@H]1Oc2cc(Br)ccc2S(=O)(=O)N([C@H](C)CO)C[C@H]1C 24.4%
C[C@@H]1CN([C@@H](C)CO)C(=O)c2cc(-c3ccc(C#N)cc3)cnc2O[C@@H]1CN(C)C(=O)Nc1ccc(F)cc1 -31.2%
CC(C)NC(=O)Nc1ccc2c(c1)C(=O)N([C@@H](C)CO)C[C@@H](C)[C@@H](CN(C)C(=O)c1ccncc1)OCCCC[C@@H](C)O2 -16.2%
O=C(NC1CCCCC1)N[C@H]1C=C[C@@H](CC(=O)N2CCOCC2)O[C@H]1CO -8.08%
CC(C)NC(=O)N(C)C[C@H]1Oc2c(NC(=O)C3CCCCC3)cccc2C(=O)N([C@H](C)CO)C[C@H]1C 34.4%
O=C(NC[C@@H]1[C@H](c2ccccc2)[C@@H](CO)N1C(=O)Cc1cccnc1)C1CCC1 -36.1%
CC(=O)N1[C@@H]2CN(S(=O)(=O)c3ccccc3F)c3ccccc3[C@@H]2[C@@H]1CO 14%
C[C@@H]1CN([C@@H](C)CO)C(=O)c2cc(NC(=O)C3CCCCC3)ccc2O[C@@H](C)CCCCO[C@@H]1CN(C)C(=O)NC1CCCCC1 35.2%
C[C@@H]1CN([C@@H](C)CO)C(=O)c2cc(NS(=O)(=O)c3cn(C)cn3)ccc2O[C@@H](C)CCCCO[C@H]1CN(C)C -2.24%
COc1ccccc1-c1ccc2c(c1)O[C@@H](CN(C)C(=O)c1cccnc1)[C@H](C)CN([C@@H](C)CO)S2(=O)=O -32.1%
CCC(C)(C(=O)Nc1ccccc1C)N(C(=O)CNC(C)=O)c1ccc(C)cc1 (configuration not stated) -6.45%
C[C@H]1CN([C@@H](C)CO)C(=O)c2cc(-c3cncnc3)cnc2O[C@H]1CN(C)C(=O)c1ccccc1F 22%
COCC(=O)N1C[C@H](C)[C@@H](OC)CN(C)C(=O)c2ccc(NS(C)(=O)=O)cc2OC[C@@H]1C 16.8%
C[C@H](CO)N1C[C@H](C)[C@@H](CN(C)C(=O)Nc2cccc3ccccc23)Oc2c(cccc2N(C)C)C1=O 24.3%
Cc1ccc(S(=O)(=O)N(C)C[C@@H]2Oc3ncc(Br)cc3C(=O)N([C@@H](C)CO)C[C@H]2C)cc1 -29.7%
CCCNC(=O)C[C@H]1C[C@H]2c3cc(NC(=O)Nc4ccc(OC)cc4)ccc3O[C@H]2[C@@H](CO)O1 6.02%
C[C@H]1CN([C@@H](C)CO)C(=O)Cc2cc(NS(=O)(=O)c3ccc(F)cc3)ccc2O[C@H]1CN(C)S(=O)(=O)c1ccc(F)cc1 43.2%
CC(C)NC(=O)N1CC[C@@H]2[C@@H](CO)N(C)c3ccc(-c4cccc(F)c4)cc3[C@@H]21 -33.9% [at 30 µM]
Cc1cc(C)c(NC(=O)C2CCCN2CCO)c(C)c1 (configuration not stated) -34%
CO[C@@H]1CC[C@@H]2CCOc3c(C#N)cccc3C(=O)N(C)C[C@H](c3ccccc3)CC(=O)N(C)C[C@@H]1O2 9.16%
NC(=O)CN(c1ccccc1)S(=O)(=O)c1ccc(F)cc1 -9.28% [at 42 µM]
O=C(c1cc(Br)ccc1Cl)N1CCN(c2ccccn2)CC1 -11.3%
CN1C(=O)c2cc(NS(C)(=O)=O)ccc2OC[C@@H]2O[C@@H](CC(=O)O)CC[C@H]21 -21.6%
COc1ccc(CN(C)C[C@@H]2Oc3ccc(NC(=O)C4CC4)cc3C(=O)N([C@H](C)CO)C[C@H]2C)cc1 -23.1%
CC(C)NC(=O)Nc1ccc2c(c1)C(=O)N([C@@H](C)CO)C[C@H](C)[C@@H](CN(C)C(=O)CCC(F)(F)F)OCCCC[C@H](C)O2 -13.1%
COc1ccccc1NC(=O)N[C@@H]1CC[C@H](CCn2cc(-c3ccccc3OC)nn2)O[C@H]1CO -44.9%
